According to PubChem BioAssay AID1159580 (chemical genetic matrix, 2015):
“And” between values parts separate entries of the source, which are not always exact repeats. Equal values may be shown once. Among all 5,500 compounds or so, about 2,000 (36%) were called active. Another 18% or so got no clear call; they are omitted. Rule as the data show it: active = normalized growth mostly below about 0.91 (no sharp cut-off); inconclusive = no clear call, values can overlap the other calls; inactive = mostly above about 0.92. The list shows a part of the results.

Assay: chemical genetic growth profiling, strain panel (AID 1159580);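 also: tested at 20 µM; growth read once vehicle control cultures reached saturation at 30 °C; 1 = growth at the plate median or of vehicle wells; lower values mean less growth of the strain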
Conditions: S. cerevisiae deletion strains, growth OD

Measured: normalized growth

CCCNC(=O)NS(=O)(=O)c1ccc(Cl)cc1
inactive: locus YAL013W, strain DEP1, hits give low values 1.01 and 0.978 | locus YAL021C, strain ccr4, hits give low values 1.02 | locus YAL026C, strain drs2, hits give low values 1.01 | locus YAL030W, strain snc1, hits give low values 1.01 | locus YAL040C, strain CLN3, hits give low values 1.09 | locus YBL061C, strain skt5, hits give low values 1.01 | locus YBR009C, strain hhf1, hits give low values 1.02 | locus YBR021W, strain FUR4, hits give low values 1.03 | locus YBR023C, strain chs3, hits give low values 1.02 | locus YBR171W, strain sec66, hits give low values 1.01 | locus YBR229C, strain ROT2, hits give low values 0.993 | locus YBR231C, strain swc5, hits give low values 1.01 | locus YBR279W, strain paf1, hits give low values 1.01 | locus YCL011C, strain gbp2, hits give low values 1 | locus YCL016C, strain dcc1, hits give low values 1.01 | locus YCL029C, strain bik1, hits give low values 1.01 | locus YCL061C, strain MRC1 (second series), hits give low values 0.997 | locus YCL069W, strain vba3, hits give low values 1.01 | locus YCR088W, strain abp1, hits give low values 0.996 | locus YDL005C, strain med2, hits give low values 1.01 | locus YDL035C, strain GPR1, hits give low values 1 | locus YDL040C, strain nat1, hits give low values 1.01 | locus YDL074C, strain BRE1, hits give low values 1.01 | locus YDL101C, strain DUN1, hits give low values 1.03 | locus YDL134C, strain PPH21, hits give low values 1 | locus YDL185W, strain tfp1, hits give low values 1 | locus YDL192W, strain arf1, hits give low values 1.03 | locus YDR001C, strain nth1, hits give low values 1.01 | locus YDR069C, strain doa4, hits give low values 1.03 | locus YDR101C, strain arx1, hits give low values 1.01 | locus YDR137W, strain rgp1, hits give low values 0.994 | locus YDR150W, strain NUM1, hits give low values 0.986 and 1 | locus YDR159W, strain sac3, hits give low values 1.01 | locus YDR162C, strain NBP2, hits give low values 0.984 | locus YDR195W, strain ref2 1.03 | locus YDR297W, strain sur2, hits give low values 1.02 | locus YDR318W, strain mcm21, hits give low values 1.01 | locus YDR334W, strain swr1, hits give low values 1.01 | locus YDR335W, strain msn5, hits give low values 1.02 | locus YDR363W, strain ESC2, hits give low values 0.97 | locus YDR388W, hits give low values 1.01 | locus YDR392W, strain spt3, hits give low values 1 | locus YDR502C, strain sam2, hits give low values 1.05 | locus YEL003W, strain gim4, hits give low values 1.02 | locus YEL037C, strain rad23, hits give low values 1.01 | locus YEL061C, strain CIN8 (second series), hits give low values 1.02 | locus YEL061C, strain CIN8, hits give low values 0.997 | locus YER002W, strain NOP16, hits give low values 1.01 | locus YER015W, strain faa2, hits give low values 1.02 | locus YER016W, strain bim1, hits give low values 0.989 | locus YER110C, hits give low values 0.998 | locus YER111C, strain swi4, hits give low values 1.02 | locus YER155C, strain BEM2 (second series), hits give low values 1.03 | locus YER155C, strain BEM2, hits give low values 1.01 | locus YER167W, strain BCK2, hits give low values 1 | locus YFR010W, strain ubp6, hits give low values 1.04 | locus YGL078C, strain dbp3, hits give low values 1.02 | locus YGL167C, strain pmr1, hits give low values 0.991 | locus YGL173C, strain kem1, hits give low values 1.02 | locus YGL227W, strain vid30, hits give low values 1.02 | locus YGL240W, strain doc1, hits give low values 1.03 | locus YGL248W, strain PDE1, hits give low values 1.03 | locus YGL253W, strain hxk2, hits give low values 1.01 | locus YGR135W, strain pre9, hits give low values 1.05 | locus YGR229C, strain SMI1, hits give low values 0.994 | locus YGR252W, strain gcn5, hits give low values 1.07 | locus YHR013C, strain ard1, hits give low values 1.05 | locus YHR027C, strain rpn1, hits give low values 1.01 | locus YHR030C, strain SLT2, hits give low values 0.991 and 1.01 | locus YHR079C, strain IRE1 (second series), hits give low values 1.01 | locus YHR079C, strain IRE1, hits give low values 0.986 | locus YHR094C, strain hxt1, hits give low values 1.01 | locus YHR129C, strain ARP1, hits give low values 1.01 | locus YHR142W, strain chs7, hits give low values 1.04 | locus YHR200W, strain rpn10, hits give low values 1.01 | locus YIL066C, strain RNR3, hits give low values 0.998 | locus YIL073C, strain SPO22, hits give low values 1.02 | locus YIL125W, strain kgd1, hits give low values 0.997 | locus YIR030C, strain dcg1, hits give low values 0.997 | locus YJL092W, strain hpr5, hits give low values 1 | locus YJL095W, strain BCK1 (second series), hits give low values 1.02 | locus YJL095W, strain BCK1, hits give low values 1.05 and 0.979 | locus YJL115W, strain asf1, hits give low values 1.02 | locus YJL129C, strain trk1, hits give low values 1.02 | locus YJL134W, strain LCB3, hits give low values 0.996 | locus YJL154C, strain vps35, hits give low values 1.01 | locus YJL164C, strain tpk1, hits give low values 1.01 | locus YJL166W, strain qcr8, hits give low values 1.01 | locus YJL168C, strain set2, hits give low values 1.01 | locus YJL187C, strain SWE1 (second series), hits give low values 1.03 | locus YJR043C, strain POL32, hits give low values 1 | locus YJR066W, strain TOR1, hits give low values 0.983 | locus YKL009W, strain mrt4, hits give low values 1.01 | locus YKL068W, hits give low values 0.984 | locus YKL085W, strain MDH1 (second series), hits give low values 0.979 | locus YKL085W, strain MDH1, hits give low values 0.979 | locus YKL160W, strain elf1, hits give low values 1.02 | locus YKR001C, strain vps1, hits give low values 0.992 | locus YKR026C, strain gcn3, hits give low values 0.99 | locus YKR091W, strain srl3, hits give low values 1.01 | locus YLL001W, strain dnm1, hits give low values 1.01 | locus YLL026W, hits give low values 1.02 | locus YLL041C, strain sdh2, hits give low values 0.991 | locus YLR027C, strain aat2, hits give low values 1.01 | locus YLR039C, strain RIC1, hits give low values 0.967 | locus YLR058C, strain SHM2, hits give low values 1.02 | locus YLR102C, strain apc9, hits give low values 1 | locus YLR113W, strain HOG1, hits give low values 0.99 | locus YLR221C, strain rsa3, hits give low values 1 | locus YLR258W, strain gsy2, hits give low values 1.01 | locus YLR262C, strain YPT6 (second series), hits give low values 1 | locus YLR262C, strain YPT6, hits give low values 0.977 | locus YLR268W, strain sec22, hits give low values 1.01 | locus YLR320W, strain mms22, hits give low values 1.02 | locus YLR330W, strain CHS5, hits give low values 1 | locus YLR342W, strain FKS1 (second series), hits give low values 0.984 | locus YLR342W, strain FKS1, hits give low values 1.02 | locus YLR357W, strain rsc2, hits give low values 1.03 | locus YLR370C, strain arc18, hits give low values 1.02 | locus YLR371W, strain rom2, hits give low values 0.997 | locus YLR384C, strain iki3, hits give low values 1.03 | locus YLR418C, strain cdc73, hits give low values 1.08 | locus YML016C, strain PPZ1, hits give low values 0.997 | locus YML032C, strain rad52, hits give low values 0.996 | locus YML120C, strain ndi1, hits give low values 1.02 | locus YML124C, strain tub3, hits give low values 0.997 | locus YMR058W, strain fet3, hits give low values 1 | locus YMR078C, strain ctf18, hits give low values 1 | locus YMR125W, strain sto1, hits give low values 1 | locus YMR129W, hits give low values 1.01 | locus YMR205C, strain PFK2, hits give low values 1.02 | locus YMR223W, strain ubp8, hits give low values 1.03 | locus YMR231W, strain pep5, hits give low values 1.01 | locus YMR263W, strain SAP30, hits give low values 0.991 | locus YMR307W, strain GAS1, hits give low values 1.09 | locus YNL067W, strain RPL9B, hits give low values 1.03 | locus YNL071W, strain lat1, hits give low values 1.03 | locus YNL128W, strain TEP1, hits give low values 1.01 | locus YNL153C, strain GIM3, hits give low values 1.02 and 1.01 | locus YNL175C, strain NOP13, hits give low values 1.02 | locus YNL183C, strain NPR1, hits give low values 0.935 | locus YNL197C, strain WHI3, hits give low values 1.02 | locus YNL209W, strain ssb2, hits give low values 1 | locus YNL224C, strain SQS1, hits give low values 0.983 | locus YNL233W, strain BNI4, hits give low values 1.02 | locus YNL248C, strain rpa49, hits give low values 1.09 | locus YNL250W, strain rad50, hits give low values 1 | locus YNL271C, strain bni1, hits give low values 1.01 | locus YNL298W, strain CLA4, hits give low values 0.99 | locus YNL307C, strain MCK1, hits give low values 1.01 | locus YNL322C, strain KRE1 (second series), hits give low values 1 | locus YNL322C, strain KRE1, hits give low values 0.988 | locus YNR049C, strain mso1, hits give low values 1.02 | locus YNR052C, strain pop2, hits give low values 1.01 | locus YOL012C, strain htz1 0.677 | locus YOL147C, strain pex11, hits give low values 0.996 | locus YOR001W, strain rrp6, hits give low values 1.02 | locus YOR061W, strain CKA2, hits give low values 1.01 | locus YOR069W, strain VPS5, hits give low values 0.992 | locus YOR070C, strain gyp1, hits give low values 1.01 | locus YOR080W, strain dia2, hits give low values 1.03 | locus YOR083W, strain WHI5 (second series), hits give low values 0.985 | locus YOR083W, strain WHI5, hits give low values 1.01 | locus YOR106W, strain vam3, hits give low values 1.01 | locus YOR136W, strain idh2, hits give low values 1 | locus YOR144C, strain elg1, hits give low values 1.01 | locus YOR184W, strain ser1, hits give low values 1.01 | locus YOR231W, strain MKK1, hits give low values 0.971 | locus YOR265W, strain rbl2, hits give low values 1.01 | locus YOR270C, strain vph1, hits give low values 1.01 | locus YOR290C, strain snf2, hits give low values 1.02 | locus YOR316C, strain cot1, hits give low values 1 | locus YPL051W, strain arl3, hits give low values 1.02 | locus YPL078C, strain atp4, hits give low values 1.02 | locus YPL106C, strain sse1, hits give low values 1.03 | locus YPL240C, strain hsp82, hits give low values 1.01 | locus YPL241C, strain CIN2, hits give low values 0.997 | locus YPL256C, strain CLN2, hits give low values 0.975 | locus YPR119W, strain clb2, hits give low values 0.999 | locus YPR141C, strain kar3, hits give low values 1 | locus YPR163C, strain tif3, hits give low values 1 | locus YPR167C, strain met16, hits give low values 1 | strain wtn01, hits give low values 1.01
